Bioassay records as filed in PubChem.
Compounds with a hit are over-represented: about 3.5% of the library has one in this group of screens.
BoNT A protease: blocks Botulinum neurotoxin A light chain protease; multiplex microsphere protease substrate cleavage, flow cytometry; inhibition, % at 10 µM; hit rate 0.17% among 360,000; also: plate controls were buffer without enzyme for full effect and enzyme alone for no effect
Autofluor counter: counter-screen for toxin protease inhibitors: compound fluorescence; compound autofluorescence counterscreen, microsphere flow cytometry; stronger effect = higher value; fluorescence intensity (test concentration not listed); hit rate 3.1% among 360,000; in the data active = fluorescence intensity above about 16000; inconclusive = no clear call, values can overlap the other calls
BoNT F protease: inhibitors of Botulinum neurotoxin F light chain protease | Multiplex microsphere protease cleavage assay, flow cytometry | inhibition, % at 10 µM | hit rate 0.22% among 360,000; in the data active = inhibition above about 35%, passing the limit was not always enough; inconclusive = no clear call, values can overlap the other calls; also: plate controls were buffer without enzyme for full effect and enzyme alone for no effect
Anthrax LF inh2: blocks Bacillus anthracis lethal factor protease; hit rate 0.12% among 360,000; AID 588501; multiplex microsphere protease cleavage assay, LF; inhibition, % at 10 µM; P15917; also: plate controls were buffer without enzyme for full effect and enzyme alone for no effect
An asterisk follows results filed as active. Rule as the data show it, unless noted: active = inhibition above about 30%; inconclusive = no clear call, values can overlap the other calls; inactive = below that.

How did Oc1ccc2oc3c(c2c1/C=N/n1cnnc1)CCCC3 do in these assays?
BoNT A protease: inconclusive; Autofluor counter: 21898*; BoNT F protease: -11; Anthrax LF inh2: -1

What do the screens show for `CCOC(=O)C1(C)CCCCN1C(=O)c1cccnc1` (stereo not drawn)?
BoNT A protease: -1; Autofluor counter: 2816; BoNT F protease: -24; Anthrax LF inh2: -7

How did COc1cc2c(cc1OC)CN(CC(=O)Nc1ccc(C)c(C)c1)CC2 do in these assays?
BoNT A protease: -1; Autofluor counter: 3619; BoNT F protease: 6; Anthrax LF inh2: 4

How did COc1cc2c(cc1OC)CN(CC(=O)Nc1ccc(C)cc1)CC2 do in these assays?
BoNT A protease: 0; Autofluor counter: 20583*; BoNT F protease: -2; Anthrax LF inh2: -2

Results for NC(=O)c1cnn2c(C(F)(F)F)cc(-c3ccc(F)cc3)nc12 ?
BoNT A protease: -2; Autofluor counter: 22634*; BoNT F protease: -2; Anthrax LF inh2: -1

Results for CCOC(=O)C(=CNc1ccccc1C)C(=O)OCC ?
BoNT A protease: -1; Autofluor counter: 5509; BoNT F protease: 1; Anthrax LF inh2: -4

Results for CCOc1ccc(C2C(C#N)=C(N)Oc3c2c(=O)oc2ccccc32)cc1 (stereo not drawn) ?
BoNT A protease: inconclusive; Autofluor counter: 24671*; BoNT F protease: -6; Anthrax LF inh2: -2

What do the screens show for `Nc1cccc(Nc2nc(OC(C(F)(F)F)C(F)(F)F)nc(OC(C(F)(F)F)C(F)(F)F)n2)c1`?
BoNT A protease: -1; Autofluor counter: 3099; BoNT F protease: 2; Anthrax LF inh2: -6

What do the screens show for `Cc1ccc2c(c1)N(C(=O)CCC(=O)NCCN1CCOCC1)CCO2`?
BoNT A protease: 0; Autofluor counter: 5843; BoNT F protease: 4; Anthrax LF inh2: -7

What do the screens show for `CCOC(=O)C1=CN(Cc2cccc(-c3ccc4c(c3)OCO4)c2)S(=O)(=O)N(C)C1C` (stereo not drawn)?
BoNT A protease: 0; Autofluor counter: 3686; BoNT F protease: -2; Anthrax LF inh2: -11

What do the screens show for `O=C(Nc1ccc(N2CCOCC2)c(Cl)c1)c1c(F)c(F)c(F)c(F)c1F`?
BoNT A protease: 1; Autofluor counter: 4464; BoNT F protease: -31; Anthrax LF inh2: -5

How did Cc1ccc(S(=O)(=O)c2c(N)n(CCCO)c3nc4ccccc4nc23)cc1 do in these assays?
BoNT A protease: 0; Autofluor counter: 2616; BoNT F protease: -2; Anthrax LF inh2: -9

What do the screens show for `O=C(CSc1nnnn1-c1cccc(F)c1)NC1CC1`?
BoNT A protease: 0; Autofluor counter: 2945; BoNT F protease: -2; Anthrax LF inh2: -1

Results for O=C1NC(=O)[C@]2(Cc3ccccc3N3CCN(c4ccccc4)CC32)C(=O)N1Cc1ccccc1 (stereo partly drawn) ?
BoNT A protease: 2; Autofluor counter: 4621; BoNT F protease: 6; Anthrax LF inh2: 1

How did CCCOC(=O)c1ccc(NC(=O)CCC(=O)OCC)cc1 do in these assays?
BoNT A protease: 4; Autofluor counter: 21063*; BoNT F protease: 11; Anthrax LF inh2: 0

Results for CCn1c(Cc2ccccc2)nnc1SCC(=O)OC(C)C ?
BoNT A protease: 7; Autofluor counter: 21705*; BoNT F protease: 7; Anthrax LF inh2: 3

Results for COc1cc(/C=C(/C#N)C(=O)NCCc2c[nH]c3ccccc23)ccc1OCc1ccccc1F ?
BoNT A protease: -1; Autofluor counter: 23745*; BoNT F protease: -1; Anthrax LF inh2: 1

Results for COCCCNC(=O)Cn1nc(-c2ccccc2OC)ccc1=O ?
BoNT A protease: 0; Autofluor counter: 3014; BoNT F protease: 4; Anthrax LF inh2: 1

What do the screens show for `CSc1ccc(CN2CCN(S(=O)(=O)Cc3ccccc3)CC2)cc1`?
BoNT A protease: -103; Autofluor counter: 27972*; BoNT F protease: -165; Anthrax LF inh2: -28

What do the screens show for `CCOC(=O)[C@]12CCC=C1N(Cc1ccc3c(c1)OCO3)C(=O)[C@H](CC(=O)NCc1ccccc1)C2`?
BoNT A protease: 0; Autofluor counter: 6120; BoNT F protease: 11; Anthrax LF inh2: -4

Results for CCOc1cc(NC(=O)c2ccco2)c(OCC)cc1NC(=O)Cc1ccc(OC)c(OC)c1 ?
BoNT A protease: 3; Autofluor counter: 20919*; BoNT F protease: 5; Anthrax LF inh2: -10

How did O=C(Oc1ccc2c(=O)c(Oc3ccc4ccccc4c3)coc2c1)c1cncc(Br)c1 do in these assays?
BoNT A protease: 0; Autofluor counter: 4480; BoNT F protease: 36*; Anthrax LF inh2: 1

What do the screens show for `CC1(C(=O)Nc2cnc3ccccc3c2)CCN1Cc1ccccc1OC(F)F` (stereo not drawn)?
BoNT A protease: 0; Autofluor counter: 3758; BoNT F protease: 2; Anthrax LF inh2: -8

Results for C=CCNC(=S)N/N=C/c1ccc(OCc2ccccc2Cl)cc1 ?
BoNT A protease: 0; Autofluor counter: 19727*; BoNT F protease: -4; Anthrax LF inh2: 2

Results for CCOc1cc(N2CCOCC2)c(OCC)cc1NC(=O)COc1ncnc2ccccc12 ?
BoNT A protease: -1; Autofluor counter: 19880*; BoNT F protease: -4; Anthrax LF inh2: -6

What do the screens show for `Cn1c(=O)c(=O)n(C)c2cc(S(=O)(=O)Nc3ccc4c(c3)OCCO4)ccc21`?
BoNT A protease: inconclusive; Autofluor counter: 22407*; BoNT F protease: -2; Anthrax LF inh2: -2

What do the screens show for `O=C(c1ccc2c(c1)N(Cc1ccccc1)C(=O)c1ccccc1S2)N1CCCC1`?
BoNT A protease: inconclusive; Autofluor counter: 21624*; BoNT F protease: 4; Anthrax LF inh2: 1

Results for Cc1ccccc1-c1nc(CN2CCC(C(=O)NCc3ccco3)CC2)c(C)o1 ?
BoNT A protease: 2; Autofluor counter: 21224*; BoNT F protease: 1; Anthrax LF inh2: -6

What do the screens show for `CN(C)CC(=O)c1ccc(-c2ccccc2)cc1`?
BoNT A protease: 1; Autofluor counter: 20222*; BoNT F protease: 2; Anthrax LF inh2: 1

How did C=CCn1c(NCc2ccccc2O)nc2ccccc21 do in these assays?
BoNT A protease: 0; Autofluor counter: 2781; BoNT F protease: inconclusive; Anthrax LF inh2: -14

Results for CC[C@]12c3[nH]c4ccc(Cl)cc4c3CCN1C(=O)[C@@H](CC(=O)NC/C=C(\C)CCC=C(C)C)C[C@@H]2C(=O)N1CCN(C(=O)c2ccco2)CC1 ?
BoNT A protease: 0; Autofluor counter: 3488; BoNT F protease: -1; Anthrax LF inh2: -4

Results for O=c1[nH]c(=O)n(C2OC(CO)C(O)C2O)cc1N1CCOCC1 (stereo not drawn) ?
BoNT A protease: 0; Autofluor counter: 3081; BoNT F protease: -12; Anthrax LF inh2: -4

How did COc1ccc(NC(=O)c2oc3cc(C)c(C)cc3c2C)c(OC)c1 do in these assays?
BoNT A protease: -5; Autofluor counter: 4751; BoNT F protease: -79; Anthrax LF inh2: 2

How did O=C(CSc1nnc(-c2ccccc2)n1Cc1ccccc1)N1CCOCC1 do in these assays?
BoNT A protease: 1; Autofluor counter: 9234; BoNT F protease: 0; Anthrax LF inh2: -2

What do the screens show for `CC1CC(C)CN(C(=O)Cn2c(=O)n(CCCCC(=O)NC3CCCC3)c(=O)c3ccccc32)C1` (stereo not drawn)?
BoNT A protease: 0; Autofluor counter: 3620; BoNT F protease: 37*; Anthrax LF inh2: 2

What do the screens show for `Cc1cc(C)cc(OCc2nnc(SCC(=O)c3ccccc3)o2)c1`?
BoNT A protease: inconclusive; Autofluor counter: 19614*; BoNT F protease: -2; Anthrax LF inh2: -2
